From PubChem BioAssay (NCATS)
The source made the active and inactive calls. Calls come from the whole dose curve; as a rule, active = well fitted curve in the direction sought with a large enough effect; inactive = no such curve, though single readings can be large or run the other way.

target: Alpha-galactosidase A (Homo sapiens) (UniProt P06280); test: Counterscreen for Glucocerebrosidase Inhibitors: qHTS Assay for Human alpha-Galactosidase at pH 4.5 (AID 992); details: purified enzyme, fluorogenic substrate; series mostly up to 76.9 µM
Sequence (P06280 whole entry, looked up): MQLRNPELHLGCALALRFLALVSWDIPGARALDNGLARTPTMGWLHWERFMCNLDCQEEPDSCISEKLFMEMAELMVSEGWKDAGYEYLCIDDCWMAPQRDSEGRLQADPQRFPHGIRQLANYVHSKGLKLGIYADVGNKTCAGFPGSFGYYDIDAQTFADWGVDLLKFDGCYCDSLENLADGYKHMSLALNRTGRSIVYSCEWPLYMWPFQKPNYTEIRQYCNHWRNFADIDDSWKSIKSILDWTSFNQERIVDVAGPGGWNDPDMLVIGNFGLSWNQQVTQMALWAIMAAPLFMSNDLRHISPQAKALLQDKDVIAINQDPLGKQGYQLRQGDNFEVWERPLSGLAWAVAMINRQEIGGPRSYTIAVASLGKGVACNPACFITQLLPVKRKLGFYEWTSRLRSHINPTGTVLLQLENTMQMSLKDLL
From the text: NIH Chemical Genomics Center [NCGC]
NIH Molecular Libraries Screening Centers Network [MLSCN]
PI Name: Zheng, Wei [NIH]
Alpha-galactosidase is a homodimeric glycoprotein that hydrolyzes the terminal alpha-galactosyl moieties from glycolipids and glycoproteins. Deficiency of this enzyme results in Fabry Disease with progressive accumulation of globotriaosylceramide and other glycosphingolipids in vascular endothelial cells that causes renal failure, myocardial infarction and stroke, and premature death in patients. It has reported that the improper folding and trafficking of alpha-galactosidase resulted from the genetic mutations may account for a significant numbers of Fabry patients. […] We optimized this alpha-galactosidase assay in 1536-well plate format for identifying the novel small molecule inhibitors with the structures other than the sugar analogs in order to develop the new pharmacological chaperones.
NCGC Assay Protocol Summary:
This is a fluorogenic enzyme assay with 4-Methylumbelliferyl alpha-D-galactopyranoside as the substrate and human […] as the enzyme preparation. Upon the hydrolysis of this fluorogenic substrate, the resulting product, […]. 4-Methyllumbelliferone, can be excited at 365 nm and emits at 440 nm which can be detected by a standard fluorescence plate reader. Data were normalized to the controls for basal activity (without enzyme) and 100% activity (with enzyme). In the AC50 values were determined from concentration-response data modeled with the standard Hill equation.
Assay buffer: 50 mM citric acid, 0.005% Tween-20, pH 4.5. (pH 4.5 is an optimal condition for this enzyme assay)
1536-well assay protocol for the human alpha-galactosidase:
(1) Add 2 ul/well of enzyme (2 nM final)
(2) Add 23 nL compounds in DMSO solution. The final titration was 0.7 nM to 77 uM.
(3) Add 1 ul of substrate (80 uM final)
(4) Incubate at room temperature for 20 min.
(5) Add 2 ul stop solution (1M NaOH and 1M Glycine mixture, pH 10)
(6) Detect the assay plate in a ViewLux plate reader (PerkinElmer) with Ex=365 nm and Em=440nm.
Keywords: Alpha-galactosidase, Fabry Disease, pharmacological chaperone, chaperone therapy, high throughput screening, alpha-galactosidase inhibitor, MLSMR, MLSCN, NIH Roadmap, qHTS and NCGC

Row | SMILES | outcome
1 | CCn1cc(C(=O)O)c(=O)c2cc(F)c(N3CCN[C@@H](C)C3)c(F)c21 | inactive
2 | CCCN[C@@H](C)C(=O)Nc1ccccc1C | inactive
3 | C[C@@](N)(Cc1ccc(O)c(O)c1)C(=O)O | inactive
4 | CN(C)CC[C@H](c1ccc(Br)cc1)c1ccccn1 | inactive
5 | C[C@H](NCCc1ccc(O)cc1)[C@@H](O)c1ccc(O)cc1 | inactive
6 | CCN(CC)CC#CCOC(=O)[C@@](O)(c1ccccc1)C1CCCCC1 | inactive
7 | C[C@@H](CN(C)C)CN1c2ccccc2CCc2ccccc21 | inactive
8 | CC(C)(C)NC[C@H](O)c1cc(O)cc(O)c1 | inactive
9 | CC(=O)OCC1=C(C(=O)O)N2C(=O)[C@@H](NC(=O)Cc3cccs3)[C@@H]2SC1 | inactive
10 | C[C@@H](C(=O)O)c1cccc(C(=O)c2ccccc2)c1 | inactive
11 | C[C@@H]1c2cccc(O)c2C(O)=C2C(=O)[C@@]3(O)C(O)=C(C(N)=O)C(=O)[C@@H](N(C)C)[C@@H]3[C@@H](O)[C@@H]21 | inactive
12 | C[C@@H](COc1ccccc1)N(CCCl)Cc1ccccc1 | inactive
13 | O=C(c1ccccc1)c1ccc2n1CC[C@H]2C(=O)O | inactive
14 | COc1ccc([C@H]2Sc3ccccc3N(CCN(C)C)C(=O)[C@H]2OC(C)=O)cc1 | inactive
15 | CC(=O)O[C@@H](C)C[N+](C)(C)C | inactive
16 | c1ccc([C@@H]2CN3CCSC3=N2)cc1 | inactive
17 | CN1[C@@H](CC(=O)c2ccccc2)CCC[C@@H]1C[C@@H](O)c1ccccc1 | inactive
18 | CC(C)(Oc1ccc([C@@H]2CC2(Cl)Cl)cc1)C(=O)O | inactive
19 | CN1Cc2c(N)cccc2[C@H](c2ccccc2)C1 | inactive
20 | CN(C)CC[C@@H](c1ccccc1)c1ccccn1 | inactive

Row | SMILES | outcome
21 | CO[C@]1(NC(=O)CSCC#N)C(=O)N2C(C(=O)O)=C(CSc3nnnn3C)CS[C@H]21 | inactive
22 | CN(C)[C@@H]1C(=O)C(C(N)=O)=C(O)[C@]2(O)C(=O)C3=C(O)c4c(O)ccc(Cl)c4[C@H](O)[C@H]3C[C@@H]12 | inactive
23 | NC(=O)c1cc[n+](CC2=C(C(=O)O)N3C(=O)[C@@H](NC(=O)[C@H](c4ccccc4)S(=O)(=O)[O-])[C@@H]3SC2)cc1 | inactive
24 | CN1[C@@H]2CC[C@H]1CC(OC(=O)[C@@H](O)c1ccccc1)C2 (stereo not given in full) | inactive
25 | CCN(CC)CCC[C@H](C)Nc1c2ccc(Cl)cc2nc2ccc(OC)cc12 | inactive
26 | N[C@@H](CO)C(=O)NNCc1ccc(O)c(O)c1O | inactive
27 | Cc1ccccc1[C@@H](OCCN(C)C)c1ccccc1 | inactive
28 | COc1cc(=O)n(C)c2c(OC[C@@H](O)C(C)(C)O)cccc12 | inactive
29 | CO/N=C(\C(=O)N[C@@H]1C(=O)N2C(C(=O)O)=C(COC(C)=O)CS[C@@H]12)c1csc(N)n1 | inactive
30 | CC(C)NC[C@H](O)c1cc(O)cc(O)c1 | inactive
31 | O=C(O)CNC(=O)[C@@H](CS)Cc1ccccc1 | inactive
32 | CCN(CC)CCC[C@H](C)Nc1ccnc2cc(Cl)ccc12 | inactive
33 | O[C@@](CCN1CCCCC1)(c1ccccc1)C1CCCCC1 | inactive
34 | CCCCCN(CCCCC)C(=O)[C@H](CCC(=O)O)NC(=O)c1ccc(Cl)c(Cl)c1 | inactive
35 | O=C(O)[C@H]1CCCN(CCC=C(c2ccccc2)c2ccccc2)C1 | inactive
36 | CCCN(CCC)C(=O)[C@@H](CCC(=O)O)NC(=O)c1ccccc1 | inactive
37 | CN(C)CCO[C@](C)(c1ccccc1)c1ccccn1 | inactive
38 | C[C@@H]1COc2c(N3CCN(C)CC3)c(F)cc3c(=O)c(C(=O)O)cn1c23 | inactive
39 | CC(=O)O[C@]1(C(C)=O)CC[C@@H]2[C@@H]3C=C(Cl)C4=CC(=O)[C@H]5C[C@@H]5[C@]4(C)[C@H]3CC[C@]21C | inactive
40 | OCCN1CCN(CC/C=C2\c3ccccc3Sc3ccc(C(F)(F)F)cc32)CC1 | inactive
